Experimental data from PubChem BioAssay AID1240 (Sanford-Burnham Center for Chemical Genomics, 2008).
Several values for one entry are separate records, joined by “and”; a condition that tells them apart may be missing. Equal entries are not always repeated. The whole screen tested about 50,000 compounds, of which about 800 (1.6%) showed an effect of 50% or more. What follows is part of a selection rich in strong results, with near analogues and random picks from the rest.

Target: Bcl-2-like protein 10 (Homo sapiens) (UniProt Q9HD36)
Sequence (Q9HD36 whole entry, looked up): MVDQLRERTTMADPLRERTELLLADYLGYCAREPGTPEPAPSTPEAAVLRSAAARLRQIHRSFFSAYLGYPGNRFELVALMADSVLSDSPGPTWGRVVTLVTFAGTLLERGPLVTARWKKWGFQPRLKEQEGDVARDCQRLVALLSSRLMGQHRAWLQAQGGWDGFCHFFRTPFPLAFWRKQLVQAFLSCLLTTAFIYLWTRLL
Experiment: Phenotype converters, Bcl-B/TR3 peptide binding displacement, primary biochemical FP (AID 1240);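 also: 0% = Bcl-B with tracer peptide and DMSO and 100% = tracer peptide lacking Bcl-B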
Details: GST-Bcl-B / FITC-TR3 peptide fluorescence polarization; stronger effect = higher value; compound at 3.75 mg/L

In order of rising displacement:
1. COc1ccc(CN2C(=O)NC(=O)/C(=C\c3ccoc3)C2=O)cc1  -114%
2. O=C1NC(=O)N(c2cccc(Br)c2)C(=O)/C1=C/c1ccc(-c2ccc(C(=O)O)cc2)o1  -56.7%
3. CN1C(=O)NC(=O)/C(=C/c2ccc(-c3cccc([N+](=O)[O-])c3)o2)C1=O  -20.5%
4. COc1cc(OC)c(OC)cc1CN1CCN(C(=O)COc2ccccc2)CC1  -13.1%
5. COc1ccc(CN2CCN(C(=O)Cc3ccccc3)CC2)cc1Br  -10%
6. Cc1ccccc1-n1c(CN2C(=O)c3ccccc3C2=O)nc2ccccc2c1=O  -9.6%
7. COc1ccc(N2C(=O)NC(=O)/C(=C/c3ccc(SC)cc3)C2=O)cc1  -9.4%
8. CN1C(=O)NC(=O)/C(=C/c2ccc(-c3ccc([N+](=O)[O-])cc3Br)o2)C1=O  -9.1%
9. Cc1cc(Cl)ccc1OCC(=O)N1CCN(C)CC1  -6.7%
10. CSc1nc2ccccc2c(=O)n1-c1cccc(C)c1  -6.2%
11. CC(C)c1ccc(N2C(=O)CC(=O)NC2=O)cc1  -5.9%
12. CN1C(=O)C(=Cc2ccc(-c3cc(C(=O)O)ccc3Cl)o2)C(=O)N(C)C1=O  -2.5%
13. Cc1ccc(-c2nc3ccccc3c(=O)n2-c2nccs2)cc1  -0.6%
14. O=C1c2ccccc2NC(c2ccccc2F)N1c1ccccc1 (centres undefined)  -0.3%
15. Cc1cc(C=C2C(=O)NC(=O)NC2=O)c(C)n1-c1ccc(N(C)C)cc1  0.1%
16. CN1C(=O)NC(=O)/C(=C\c2cc3c(cc2Cl)OCO3)C1=O  0.4%
17. COc1cc(C=C2C(=O)NC(=O)NC2=O)ccc1OCc1ccc(C(=O)O)cc1  0.6%
18. Cc1cc(/C=C2\C(=O)NC(=O)N(c3ccc(Cl)cc3)C2=O)c(C)n1C  1.7%
19. O=[N+]([O-])c1ccc(CNCCc2cccc(F)c2)cc1  2.2%
20. Cc1cc(C=C2C(=O)NC(=O)NC2=O)c(C)n1C  2.4%
21. C(=NCCCN1CCOCC1)c1c[nH]c2ccccc12  2.6%
22. COc1cccc(/C=C2/C(=O)NC(=O)N(c3cccc(C)c3)C2=O)c1O  3.1%
23. O=C(ON1CC1(C(F)(F)F)C(F)(F)F)c1ccccc1 (centres undefined)  3.2%
24. O=C1NC(=S)NC(=O)C1=Cc1cccc(OS(=O)(=O)c2ccc3ccccc3c2)c1  3.4%
25. CN1C(=O)NC(=O)/C(=C/c2ccc(-c3ccc([N+](=O)[O-])cc3)o2)C1=O  3.6%
26. CC1(C)C(C(=O)Nc2cccc3ccccc23)C1(C)C  3.9%
27. Cc1ccc(-n2c(/C=C3/C(=O)Nc4ccc(Br)cc43)nc3ccccc3c2=O)cc1  4.3%
28. O=C1Nc2ccccc2/C1=C/c1nc2ccc(I)cc2c(=O)n1-c1ccccc1  4.5%
29. O=[N+]([O-])/C=C/c1ccccc1OCc1ccc(Cl)cc1Cl  4.5%
30. O=C1NC(=O)N(c2ccc(Cl)cc2)C(=O)/C1=C\c1cc(Br)cc(Cl)c1O  4.8%
31. O=C1NC(=O)N(c2cccc(Br)c2)C(=O)/C1=C/c1ccco1  5.2%
32. Cc1ccc(N2C(=O)CC(=O)NC2=S)cc1  5.6%
33. N#CC(C#N)=Cc1cccc2ccccc12  5.7%
34. Cc1ccc(N2C(=O)NC(=O)/C(=C\c3ccc(-c4ccc(Cl)c(C(=O)O)c4)o3)C2=O)cc1  6.3%
35. CN1C(=O)C(=Cc2cccc(OCCOc3ccc([N+](=O)[O-])cc3)c2)C(=O)N(C)C1=O  6.4%
36. Cc1cc(C=C2C(=O)NC(=S)NC2=O)c(C)n1C  6.6%
37. CC(C)CCn1c(=O)c(C(=O)Nc2ccc(I)cc2)c(O)c2ccccc21  7.1%
38. CCCCn1c(=O)c(C(=O)Nc2ccc(I)cc2)c(O)c2ccccc21  7.1%
39. COc1ccc(C=C2C(=O)NC(=S)NC2=O)cc1OCc1ccccc1Cl  8.2%
40. O=C(Nc1ccc(Br)cc1C(=O)c1ccccc1)c1ccc(F)cc1  8.4%
41. Cc1cc([N+](=O)[O-])c(C)cc1-c1ccc(C=C2C(=O)NC(=O)NC2=O)o1  8.4%
42. CN=C(C)c1c(O)n(C)c(=S)n(C)c1=O  8.8%
43. CN(C)c1ccc(/C=C2\C(=O)NC(=O)N(c3ccccc3Cl)C2=O)cc1  9.7%
44. O=C(Cc1ccccc1)N1CCN(Cc2cccnc2)CC1  9.9%
45. O=c1oc2ccccc2c2c1C(c1ccc(Cl)cc1)c1c(c3ccccc3oc1=O)O2  10.3%
46. C=CCOc1ccc(/C=C2\C(=O)NC(=O)N(CC=C)C2=O)cc1OC  10.9%
47. Cc1cc([N+](=O)[O-])ccc1-c1ccc(/C=C2/C(=O)NC(=O)N(C)C2=O)o1  11.4%
48. CCOc1ccc(N2C(=O)NC(=O)/C(=C\c3ccc(C)o3)C2=O)cc1  11.6%
49. Cc1nc2ccccc2c(=O)n1-c1ccc([N+](=O)[O-])cc1  11.9%
50. O=C1NC(=O)N(c2ccccc2Cl)C(=O)C1=Cc1ccccc1  12.8%
51. Cc1nc2ccc(I)cc2c(=O)n1-c1ccc([N+](=O)[O-])cc1Cl  13%
52. COc1ccc(CN2CCN(Cc3cc(Br)ccc3O)CC2)cc1  13.1%
53. Cc1cc(-c2ccc(C=C3C(=O)NC(=O)NC3=O)o2)ccc1[N+](=O)[O-]  13.1%
54. Cc1cc(C)cc(-n2c(C)cc(C=C3C(=O)NC(=O)NC3=O)c2C)c1  13.1%
55. Cc1cc(/C=C2\C(=O)NC(=S)N(c3ccccc3F)C2=O)c(C)n1C  14.1%
56. O=C(Cn1c[n+]([N-][N+](=O)[O-])cn1)N1CCN(C(=O)Cn2c[n+]([N-][N+](=O)[O-])cn2)CC1  15%
57. COc1cccc(CN2CCNCC2)c1OC  15.6%
58. O=C(Cn1c[n+]([N-][N+](=O)[O-])cn1)Nc1ccc([N+](=O)[O-])cc1  16.4%
59. O=C1C(=Cc2ccc(-c3ccccc3[N+](=O)[O-])o2)C(=O)N(c2ccccc2)C(=S)N1c1ccccc1  16.4%
60. O=C(N/N=C1/CN2CCC1CC2)c1ccc(O)cc1  17.8%
61. O=c1c2ccccc2nc(-c2cccs2)n1-c1ccccn1  19.3%
62. O=C1NC(=S)NC(=O)C1=Cc1ccc(-c2cc(Cl)c([N+](=O)[O-])cc2Cl)o1  19.3%
63. Cc1ccc(N2C(=O)NC(=O)/C(=C\C=C\c3ccccc3)C2=O)cc1  21.4%
64. O=C1NC(=S)NC(=O)C1=Cc1ccc(-c2ccc([N+](=O)[O-])cc2Br)o1  29%
65. CN1C(=O)NC(=O)/C(=C/c2ccc(-c3ccccc3[N+](=O)[O-])o2)C1=O  35.6%
66. Cc1ccc(/C=C2/C(=O)NC(=O)N(c3ccc(Cl)cc3)C2=O)o1  36.2%
67. Cc1cc(C)cc(N2C(=O)NC(=O)/C(=C\C=C\c3ccccc3)C2=O)c1  42.9%
68. COc1cc(C=C2C(=O)N(C)C(=O)N(C)C2=O)ccc1OCCOc1ccccc1  54.3%
69. COC(=O)C(=O)/C(=C\c1ccc(-c2ccccc2[N+](=O)[O-])o1)C(=O)c1ccccc1  56.7%
70. O=C(Cn1c[n+]([N-][N+](=O)[O-])cn1)Nc1ccc(NC(=O)Cn2c[n+]([N-][N+](=O)[O-])cn2)cc1  59.6%
71. O=C1NC(=O)C(=Cc2ccc(-c3ccc([N+](=O)[O-])cc3Cl)o2)C(=O)N1  66.8%
72. COc1ccc(N2C(=O)NC(=O)/C(=C/c3ccc(-c4cccc(Cl)c4)o3)C2=O)cc1  69%
73. Cc1nc2cc([N+](=O)[O-])ccc2c(=O)n1-c1ccc(Cl)cc1  71.3%
74. Cc1cccc(N2C(=O)NC(=O)/C(=C/c3ccc(-c4ccc([N+](=O)[O-])cc4C)o3)C2=O)c1  76.7%
75. COc1ccc(N2C(=O)NC(=O)/C(=C/c3cc4c(cc3Cl)OCO4)C2=O)cc1  81.5%
76. C=CCN1C(=O)NC(=O)/C(=C/c2ccc(-c3cc([N+](=O)[O-])ccc3Cl)o2)C1=O  84.3%
77. CCc1ccccc1N1C(=O)NC(=O)/C(=C\c2cc(C)n(C)c2C)C1=O  87.7%
78. Cc1cc(C)cc(N2C(=O)NC(=O)/C(=C\c3cc(C)n(C)c3C)C2=O)c1  90.5%
79. O=C1NC(=O)C(=Cc2ccc(-c3cc([N+](=O)[O-])ccc3O)o2)C(=O)N1  109%
80. Cc1cc(C=C2C(=O)NC(=O)NC2=O)c(C)n1C1CCCCC1  124%
81. Cc1cc(/C=C2\C(=O)NC(=O)N(c3cccc(Br)c3)C2=O)c(C)n1C  126%
82. COc1ccc(C=C2C(=O)NC(=O)NC2=O)cc1OCc1ccc(Cl)cc1Cl  150%
83. O=C1c2ccccc2-c2onc3c(Br)cc(N4CC4)c1c23  178%

In the case of `Cc1ccccc1-n1c(=S)[nH]c2ccccc2c1=O`, the displacement is reported as -11% and -8.7%.
